For one assay, the system named is 3D7. Put plainly: qHTS profiling for inhibitors of Plasmodium falciparum proliferation (AID 504749).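 Also: 0% = DMSO vehicle and full inhibition = artemisinin control; nearly all actives have a fitted effect of over 60% in size.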 The conditions noted are these: P. falciparum in erythrocytes, SYBR Green DNA, 72 h; series mostly up to 28.7 µM. The procedure, abridged:
(§1)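 Readout was DNA-dye fluorescence from lysed cultures, ex 485/em 535 nm. Parasitized red cells had grown 72 h with compound; data scaled between 0.29 uM artemisinin and DMSO wells and corrected using vehicle-only plates.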

Another assay has as its system CP217. Described as above. The note with it: P. falciparum in erythrocytes, SYBR Green DNA, 72 h; series mostly up to 28.7 µM. Put shortly: as §1
The test system of another assay is CP250. The description is as above. The note with it: P. falciparum in erythrocytes, SYBR Green DNA, 72 h; series mostly up to 28.7 µM. Put shortly:
as §1

Another assay has as its system CP260. The assay is described as above. The conditions noted are these: P. falciparum in erythrocytes, SYBR Green DNA, 72 h; series mostly up to 28.7 µM. Put shortly: as §1
Another assay deals with CP286. Described as above. The conditions noted are these: P. falciparum in erythrocytes, SYBR Green DNA, 72 h; series mostly up to 28.7 µM. Put shortly:
as §1

In the next assay the test system is DIV14. The assay is described as above. The note with it: P. falciparum in erythrocytes, SYBR Green DNA, 72 h; series mostly up to 28.7 µM. Put shortly: as §1
In the next assay the test system is N140. Described as above. The note with it: P. falciparum in erythrocytes, SYBR Green DNA, 72 h; series mostly up to 28.7 µM. The procedure, abridged: as §1
For a further assay, the system named is PC15. The assay is described as above. The note with it: P. falciparum in erythrocytes, SYBR Green DNA, 72 h; series mostly up to 28.7 µM. Put shortly: as §1
The next assay concerns SC27B. Described as above. The conditions noted are these: P. falciparum in erythrocytes, SYBR Green DNA, 72 h; series mostly up to 28.7 µM. Put shortly: as §1
A further assay relates to TAB165. The description is as above. The note with it: P. falciparum in erythrocytes, SYBR Green DNA, 72 h; series mostly up to 28.7 µM. The procedure, abridged:
as §1

The target of assay [1] is DNA polymerase eta (Homo sapiens) (UniProt Q9Y253). In words: qHTS for Inhibitors of Polymerase Eta: Confirmatory Assay for Cherry-picked Compounds (AID 720502). Also: potency is read from the fitted curve at half-maximal effect. The conditions noted are these: Pol eta primer extension, TAMRA/BHQ fluorescence, 10 min. Put shortly: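 The reaction starts with 50 nM final labeled DNA substrate added to Pol eta (10 nM) that had sat with compound for 15 min. TAMRA emission at 598 nm is read at 0 and 10 min.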
Chain of DNA polymerase eta (Homo sapiens) (Q9Y253 whole entry, looked up): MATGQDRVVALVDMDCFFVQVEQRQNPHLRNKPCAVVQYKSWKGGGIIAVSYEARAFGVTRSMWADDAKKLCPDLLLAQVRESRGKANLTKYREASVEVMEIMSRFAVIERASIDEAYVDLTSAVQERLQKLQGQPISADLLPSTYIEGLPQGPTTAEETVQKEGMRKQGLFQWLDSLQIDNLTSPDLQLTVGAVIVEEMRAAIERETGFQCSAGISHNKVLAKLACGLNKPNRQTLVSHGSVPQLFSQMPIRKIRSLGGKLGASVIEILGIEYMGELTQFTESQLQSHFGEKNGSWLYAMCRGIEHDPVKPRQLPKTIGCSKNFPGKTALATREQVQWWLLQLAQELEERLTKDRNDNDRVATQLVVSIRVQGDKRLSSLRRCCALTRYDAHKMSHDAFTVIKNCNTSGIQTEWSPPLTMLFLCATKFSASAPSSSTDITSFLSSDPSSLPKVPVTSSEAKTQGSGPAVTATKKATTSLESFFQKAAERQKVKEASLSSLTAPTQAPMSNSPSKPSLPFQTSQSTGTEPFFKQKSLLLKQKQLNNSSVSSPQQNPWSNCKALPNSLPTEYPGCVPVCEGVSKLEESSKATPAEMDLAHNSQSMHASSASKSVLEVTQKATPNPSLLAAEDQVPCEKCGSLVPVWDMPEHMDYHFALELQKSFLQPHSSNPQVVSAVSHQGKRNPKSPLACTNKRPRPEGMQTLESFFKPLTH

Assay [2] deals with Ubiquitin carboxyl-terminal hydrolase 1 (Homo sapiens) (UniProt O94782). In words: Inhibitors of USP1/UAF1: Pilot qHTS (AID 504865).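 Also: rhodamine fluorescence freed from ubiquitin-rhodamine substrate followed over time; top concentration of the series differs between compounds; % is scaled to controls: 0 for no effect and ±100 for the full control effect; nearly all actives have a fitted effect of over 35% in size.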 The procedure, abridged:
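1nM USP1/UAF1 + cpd, 15 min RT; start w/ Ub-Rho 150nM final; kinetic FL 480/540 nm, 6 reads q60 s. Buffer 50mM HEPES pH 7.8, 0.5mM EDTA, 1mM TCEP, 0.01% Tween-20, 0.1 mg/ml BSA.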

The target in assay [3] is Tyrosyl-DNA phosphodiesterase 1 (Homo sapiens) (UniProt Q9NUW8). In words: Confirmation Assay for Inhibitors of Tyrosyl-DNA Phosphodiesterase (TDP1) (AID 489007). Also: potency is read from the fitted curve at half-maximal effect; nearly all actives have a fitted effect of over 40% in size. The note with it: recombinant human TDP1 enzymatic activity, dose-response. Put shortly:
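Recombinant E. coli-expressed Tdp1 (1 nM final) was preincubated with compounds 15 min at room temperature, then reacted 5 min with 15 nM 5'-biotin/3'-phosphotyrosine-FITC DNA substrate; cleavage read as loss of AlphaScreen signal (10 ug/ml beads, 10 min).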

A short description of assay [4]: AP1 Signaling Pathway (AID 357; active = well fitted curve in either direction with a large enough effect, not every such curve was filed as active;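 also: ME-180 reporter cells stimulated with EGF at its EC50 level; % is scaled to controls: 0 for no effect and ±100 for the full control effect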). The conditions noted are these: ME-180 AP-1-bla reporter, EGF-induced, beta-lactamase ratio, 5 h; at 7.69 µM (top of the series) unless noted. Put shortly:
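Modulation of EGF-driven AP-1 transcription was assessed with a beta-lactamase reporter in ME-180 cells. Compound and EC50 EGF were co-incubated 5 hours at 37 °C before 2.5-hour CCF4 loading at room temperature and dual-emission reading.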

Assay [5] is described as follows: NFAT Signaling Pathway (AID 444; active = well fitted curve in either direction with a large enough effect, not every such curve was filed as active;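 also: carbachol stimulus at about its EC50 of 1 µM final; % is scaled to controls: 0 for no effect and ±100 for the full control effect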). The note with it: Jurkat NFAT-bla M1, carbachol, beta-lactamase ratio, 5 h; at 7.69 µM (top of the series) unless noted. The procedure, abridged: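 Jurkat cells with NFAT-driven β-lactamase reporter and co-expressed M1 receptor, stimulated with carbachol (final 1 uM, ~EC50), compound titration, 5 h at 37 °C. CCF4 loaded 1 h at RT; 460/530 nm ratio gave %activity and AC50.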

Assay [6] is described as follows: Stat Signaling Pathway (AID 446; active = well fitted curve in either direction with a large enough effect, not every such curve was filed as active;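 also: ME-180 cervical cancer cells given 40 pM IL-6 alongside compound; SIE-controlled beta-lactamase reporter measured as 460/530 nm FRET emission ratio; % is scaled to controls: 0 for no effect and ±100 for the full control effect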). The note with it: ME-180 (cervical carcinoma) SIE beta-lactamase reporter, IL-6 stimulated, 5 h; at 7.69 µM (top of the series) unless noted. Put shortly:
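ME-180 cells carrying a SIE-driven beta-lactamase reporter are stimulated with 40 pM IL-6 for 5 h at 37C in the presence of compound. The 460/530 nm FRET substrate ratio is read after 2.5 h at RT. Data are normalised to 300 pM IL-6 and to 125 nM JAK inhibitor controls.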

Assay [7] addresses Glucocorticoid receptor (Homo sapiens) (UniProt P04150). In words: GR-GFP Redistribution (AID 450;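 active = compounds whose dose series gives a full or clear partial fitted curve of increased nuclear translocation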; also: potency is read from the fitted curve at half-maximal effect). The conditions noted are these: U2OS GR-GFP nuclear translocation, laser cytometry, 2 h.

Values without a mark were called inactive. Records with an inconclusive call do not appear. Some of the results follow. Activity calls are given as the source filed them. Unless noted, calls follow the shape of the dose curve; as a rule, active = well fitted curve in the direction sought with a large enough effect; inconclusive = small, poorly fitted or top-dose-only effect, or another doubt; inactive = no such curve, though single readings can be large; an effect the other way counts as inactive or inconclusive.

Chain of Glucocorticoid receptor (Homo sapiens) (P04150 whole entry, looked up): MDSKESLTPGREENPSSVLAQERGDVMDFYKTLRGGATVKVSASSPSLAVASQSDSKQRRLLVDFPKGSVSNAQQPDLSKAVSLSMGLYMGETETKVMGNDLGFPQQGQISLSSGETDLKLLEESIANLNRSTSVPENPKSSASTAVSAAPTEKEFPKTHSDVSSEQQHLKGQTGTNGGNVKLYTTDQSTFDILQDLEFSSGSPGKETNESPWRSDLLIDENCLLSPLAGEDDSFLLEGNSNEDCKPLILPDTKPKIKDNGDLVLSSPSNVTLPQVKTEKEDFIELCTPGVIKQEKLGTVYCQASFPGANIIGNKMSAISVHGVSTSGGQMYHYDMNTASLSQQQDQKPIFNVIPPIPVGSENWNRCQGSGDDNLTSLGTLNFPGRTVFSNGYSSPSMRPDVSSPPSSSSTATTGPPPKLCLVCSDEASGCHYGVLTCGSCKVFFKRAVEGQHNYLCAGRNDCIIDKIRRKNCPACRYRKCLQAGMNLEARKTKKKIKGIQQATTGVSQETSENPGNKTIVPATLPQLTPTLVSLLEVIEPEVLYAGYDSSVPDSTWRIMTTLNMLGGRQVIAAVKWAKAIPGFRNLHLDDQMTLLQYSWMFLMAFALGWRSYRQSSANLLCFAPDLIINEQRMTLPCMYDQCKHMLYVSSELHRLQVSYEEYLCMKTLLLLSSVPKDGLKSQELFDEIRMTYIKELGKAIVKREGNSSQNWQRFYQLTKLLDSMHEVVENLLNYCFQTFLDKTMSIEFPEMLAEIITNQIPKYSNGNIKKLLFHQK
Chain of Tyrosyl-DNA phosphodiesterase 1 (Homo sapiens) (Q9NUW8 whole entry, looked up): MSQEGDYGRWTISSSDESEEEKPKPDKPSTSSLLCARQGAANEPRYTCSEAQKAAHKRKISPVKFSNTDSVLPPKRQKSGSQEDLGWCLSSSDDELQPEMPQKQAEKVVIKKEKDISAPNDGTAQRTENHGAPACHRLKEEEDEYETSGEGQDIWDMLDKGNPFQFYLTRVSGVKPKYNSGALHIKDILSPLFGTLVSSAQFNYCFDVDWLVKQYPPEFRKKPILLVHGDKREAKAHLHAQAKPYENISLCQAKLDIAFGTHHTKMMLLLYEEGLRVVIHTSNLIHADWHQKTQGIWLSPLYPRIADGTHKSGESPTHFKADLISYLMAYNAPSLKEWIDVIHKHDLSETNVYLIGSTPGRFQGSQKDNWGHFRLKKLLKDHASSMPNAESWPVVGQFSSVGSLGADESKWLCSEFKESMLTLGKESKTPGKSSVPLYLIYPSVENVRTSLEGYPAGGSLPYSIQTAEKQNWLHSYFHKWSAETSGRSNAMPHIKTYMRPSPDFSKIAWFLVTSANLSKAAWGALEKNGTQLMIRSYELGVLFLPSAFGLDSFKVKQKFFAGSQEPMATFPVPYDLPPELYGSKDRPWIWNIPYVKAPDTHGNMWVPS
Chain of Ubiquitin carboxyl-terminal hydrolase 1 (Homo sapiens) (O94782 whole entry, looked up): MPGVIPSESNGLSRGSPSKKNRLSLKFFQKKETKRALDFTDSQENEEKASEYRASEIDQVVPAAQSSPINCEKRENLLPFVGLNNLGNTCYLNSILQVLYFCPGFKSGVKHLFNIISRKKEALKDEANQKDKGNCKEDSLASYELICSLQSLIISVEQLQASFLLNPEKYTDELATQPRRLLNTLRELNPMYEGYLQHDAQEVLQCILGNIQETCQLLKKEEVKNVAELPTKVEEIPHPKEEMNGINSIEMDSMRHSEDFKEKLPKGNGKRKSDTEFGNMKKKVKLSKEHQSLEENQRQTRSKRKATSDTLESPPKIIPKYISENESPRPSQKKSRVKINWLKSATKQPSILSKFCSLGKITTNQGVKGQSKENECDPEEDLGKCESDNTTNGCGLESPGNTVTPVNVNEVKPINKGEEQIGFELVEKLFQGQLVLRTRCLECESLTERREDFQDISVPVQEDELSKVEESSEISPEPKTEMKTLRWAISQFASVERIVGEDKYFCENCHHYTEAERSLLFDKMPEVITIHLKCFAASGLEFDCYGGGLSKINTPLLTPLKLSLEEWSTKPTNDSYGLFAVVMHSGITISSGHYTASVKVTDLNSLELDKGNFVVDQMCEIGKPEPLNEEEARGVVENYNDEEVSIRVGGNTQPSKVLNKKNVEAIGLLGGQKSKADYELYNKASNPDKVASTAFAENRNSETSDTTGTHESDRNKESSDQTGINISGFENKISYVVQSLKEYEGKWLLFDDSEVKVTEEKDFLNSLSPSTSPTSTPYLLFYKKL

Consider `Cc1c(C(=O)O)c(O)cc2c1C(=O)c1c(O)c([C@H]3O[C@H](CO)[C@@H](O)[C@H](O)[C@H]3O)c(O)c(O)c1C2=O`, for which the Potency result with 3D7, in the assay with CP217, in the assay with CP250, in the assay with CP260, with CP286 and in the assay on DIV14 was “inactive” throughout. Also, the Potency result in the assay on N140, in the assay with PC15, with SC27B and in the assay with TAB165 was “inactive” in each case.
Consider `C=CCn1c(=S)[nH]c2scc(-c3ccco3)c2c1=O`, for which the Potency in assay [1] is 26.9 µM (active).
For `Oc1cc2c(cc1O)[C@H]1c3ccc(O)c(O)c3OC[C@@]1(O)C2`, in assay [2], the Potency result was “inactive”.
For the compound `Cc1cc(C)c2nc(-c3ccco3)cc(C(=O)O)c2c1`, the Potency in assay [3] is 15.8 µM (active).
Regarding `CCN1CCc2c(C#N)c(NCc3ccccc3)nc(NCCO)c2C1`, the figures for the activity change, negative = inhibition in assay [4] and in assay [5] were -9.55% [at 17.2 µM] and -11% [at 17.2 µM], respectively. The activity, negative = inhibition in [6] is -0.118% [at 17.2 µM]. The Potency in assay [7] is greater than 20.6 µM.

The values are drawn from PubChem BioAssay (NCATS).
